# This is a sample that favours compounds with a hit; in the whole collection about 1.4% have one here.
# IL-2 act: activators of IL-2. IL-2 activation reporter assay, cell-based qHTS; stimulated with anti-CD3/CD4/CD28 beads; in transgenic mouse T cells. 360,000 compounds, 0.065% hits. AID 652025. activation, % (series mostly up to about 46 µM); in the data active = activation above about 50%; inconclusive = mostly about 30% to 49%; also: 0% is about no effect
#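 Unstimulated transgenic mouse T cells, 750 per well, received compound and, after 60 minutes, anti-CD3/anti-CD4 bead plus anti-CD28 stimulation. EGFP and DsRed were quantified after 18 hours.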
# Chronic BCR inh: inhibitors of chronic active B-cell receptor signaling | AID 493014 | Potency, µM (doses to about 46.1 µM), for inactives: at the highest dose activity change, negative = inhibition, most hits filed as inhibitors | ABC-DLBCL IkBa-CBG/CBR reporter, luminescence ratio, 4 h | 340,000 compounds, 0.05% hits; active = well fitted inhibition curve with a large enough effect in the signal ratio, with a control signal flat, not every such curve was filed as active; inconclusive = small, poorly fitted or top-dose-only effect, or effect the other way, or a change in a side signal; the % refers to the signal ratio;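 also: potency is read from the fitted curve at half-maximal effect; plate controls were basal doxycycline-induced cells for no effect and cells given 10 µM MG132 for full effect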
#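 TMD8 ABC-DLBCL cells carrying doxycycline-inducible green luciferase fused to IkappaBalpha plus unfused red luciferase were exposed to compounds (up to 46 uM) for 4 hrs at 37C. Activity came from the overlap-corrected green/red luminescence ratio.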
# BRCA1 expr act: activators of BRCA1 expression. AID 624202. Potency, µM (titrated, usually from 46.1 µM), without a hit: top-dose activation, actives largely listed as activators. MCF7-BRCA1-FFLuc reporter, luminescence, 48 h; response scale: scaled: vehicle 0%, 10 µM genistein 100%. 380,000 compounds, 1.1% hits; also: potency is read from the fitted curve at half-maximal effect; nearly all actives have a fitted effect of over 80% in size
#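 First, MCF7-BRCA1-FFLuc cells (2000/well) attach for 2 h; next, compounds are pin-added and incubated 48 h at 37 °C; finally, luciferase reagent is added and luminescence read after 15 min.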
# Integrin act MD: integrin-mediated muscular dystrophy alleviation activation; 350,000 compounds, 0.064% hits; AID 624291; Potency, µM (titrated, usually from 38.3 µM), inactives show at the top dose activation, hits mostly activators; alpha7betagal myoblasts, beta-gal FDG fluorescence, 48 h;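 also: potency is read from the fitted curve at half-maximal effect; 100% = response of the positive control SU9516; nearly all actives have a fitted effect of over 60% in size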
#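 alpha7betagal+/- myoblasts (passage 13, 250/well) treated 48 h at 37C with compounds at 1:260 dilution of DMSO stock. Lysed, then beta-galactosidase activity read as FDG fluorescence (ex 480/em 540) after 30 min, with pre-read for autofluorescence.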
# Nrf2 activator: activators of Nrf2 (ARE) signaling | AREc32 ARE-luciferase reporter (MCF7-derived line), luminescence, 24 h | Potency, µM (series often up to 46.1 µM), for the others: at the top dose activation, hits mostly activators | 410,000 compounds, 0.31% hits; also: potency is read from the fitted curve at half-maximal effect; % of control where 0% means no effect; nearly all actives have a fitted effect of over 65% in size
#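 AREc32_Fluc, 1000 cells/well, OPTI-MEM + 5% FBS, o/n 37 deg C 5% CO2; 23 nL cpd by pin tool, 24 hr; Steady-Glo 30 min RT, luminescence.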
# N370S GC mod: inhibitors or activators of N370S glucocerebrosidase for Gaucher disease; 330,000 compounds, 0.092% hits; Potency, µM (titrated, usually from 59.4 µM), without a hit: at the top dose activity change, negative = inhibition, hits mostly inhibitors; N370S GC spleen homogenate, 4MU-glucoside fluorescence;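 also: potency is read from the fitted curve at half-maximal effect; 0% = full enzyme activity and -100% = no enzyme basal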
# Active calls of the source: *; ? = inconclusive; / = not tested or not shown; [ ] = dose if it differs, or a comment. Unless noted, calls follow the shape of the dose curve; as a rule, active = well fitted curve in the direction sought with a large enough effect; inconclusive = small, poorly fitted or top-dose-only effect, or another doubt; inactive = no such curve, though single readings can be large; an effect the other way counts as inactive or inconclusive.
SMILES,IL-2 act,Chronic BCR inh,BRCA1 expr act,Integrin act MD,Nrf2 activator,N370S GC mod
COc1ccc(/C=C/C(=O)Nc2cccc(S(=O)(=O)NC3=NCCCCC3)c2)cc1,0.3,?,7.94µM*,-7.4%,3.9%,-16.6%
CN(C(=O)c1ccc2c(Cl)c3c(nc2c1)CCC3)c1ccccc1,-1.5,?,6.31µM*,-16.3%,?,12.0%
Cn1c(=O)c(-c2cc(=O)[nH][nH]2)c(O)c2ccccc21,0.0,-0.5%,-50.1%,-34.3%,0.6%,-8.3%
Cn1cc(Cl)c(C(=O)OCC(=O)Nc2nc(-c3ccc(Br)cc3)cs2)n1,0.8,?,11.2µM*,1.5%,4.3%,2.5%
COc1ccccc1-c1coc2c(CN3C(C)CCCC3C)c(O)ccc2c1=O (centres undefined),-0.3,-1.0%,24.3%,2.24µM*,-1.0%,2.5%
Nc1nc(-c2ccc(-c3ccccc3)cc2)cs1,-0.5,?,?,32.9%,6.2%,6.1%
COc1ccc(CCn2nc(C)c([N+](=O)[O-])c2C)cc1,-0.3,-2.3%,8.91µM*,19.9%,0.0%,1.9%
COc1c(C(=O)Nc2nnc(C3CC3)s2)csc1Cl,-2.2,?,42.2%,-38.8%,8.91µM*,-13.6%
Cc1cc(C)n(CC(C)NC(=O)c2cc(COc3ccc(F)c(F)c3)on2)n1 (centres undefined),-0.3,?,92.0%,9.4%,4.9%,3.7%
O=[N+]([O-])c1nc2ccccc2[nH]1,0.1,/,28.5%,?,0.2%,/
OCc1ccnc2c(O)cccc12,-1.6,6.31µM*,-43.4%,-41.3%,6.4%,8.1%
COCCCCOc1cc2nc(N3CCCN(C)CC3)nc(NC3CCN(C)CC3)c2cc1OC,/,/,-53.8%,/,/,/
c1ccn2cc(CSc3nnc4ccccn34)nc2c1,0.7,-1.5%,?,13.3%,0.4%,13.6%
N#C/C(=C\c1cccc([N+](=O)[O-])c1)c1ccccn1,-2.2,?,-9.9%,-5.4%,3.55µM*,6.8%
CC(C)CN(CC(C)C)c1ccc(/C=C/c2ccnc3ccccc23)cc1,/,/,-23.4%,/,/,/
OCc1cn(-c2ccccc2)nc1-c1cc2ccccc2o1,-2.2,?,2.51µM*,-7.8%,7.8%,15.4%
O=C(CCc1nnc(-c2ccsc2)o1)N1CCc2c(Cl)cccc2C1,-2.2,-3.8%,11.2µM*,-10.0%,8.1%,-2.2%
Cc1cccc(NC(=O)CNc2cc(C)ccc2C)c1,-2.2,-2.5%,12.6µM*,10.1%,2.0%,10.2%
CCc1ccc(NC(=O)Cn2c(=O)n(Cc3nc(-c4ccccc4)no3)c(=O)c3cc4c(cc32)OCO4)cc1,/,/,/,/,-0.3%,/
c1ccc2[nH]c(-c3cscn3)nc2c1,0.1,?,11.2µM*,/,1.2%,9.4%
Cc1cccc(OCC2=NS(=O)(=O)c3ccccc3N2)c1,-2.8,?,11.2µM*,-6.9%,0.3%,1.3%
Cc1nn(-c2ccccc2)c(/N=C/c2ccccc2O)c1-c1ccccc1,-1.7,?,12.6µM*,15.4%,0.7%,12.0%
CCOCCCNc1ccc(-c2ccccc2)nn1,3.7,?,2.82µM*,-0.4%[7.66 µM],-0.1%,-5.5%
COc1ccc(C(CNC(=O)c2ccc(OCc3c(C)noc3C)cc2)N2CCCC2)cc1 (centres undefined),0.4,?,-32.2%,-6.4%,14.1%,/
Cc1ccc(NC(=O)c2ccc(OC(=O)c3ccco3)cc2)cc1,-0.9,-3.0%,?,5.1%,-0.1%,-0.5%
SMILES,IL-2 act,Chronic BCR inh,BRCA1 expr act,Integrin act MD,Nrf2 activator,N370S GC mod
COC(=O)c1sccc1NC(=O)c1ccc(C)cc1,0.9,-0.3%,-35.4%,7.0%,32.0%,-3.1%
CC(=O)N1N=C(c2ccc(C)cc2)OC1c1ccc(C(C)C)cc1 (centres undefined),2.6,0.8%,7.94µM*,-29.6%,-0.3%,15.8%
OCC[n+]1ccc(/C=C/c2c[nH]c3ccccc23)cc1,94.5*,0.7%,-28.6%,-33.9%,-1.1%,9.1%
COc1cc(S(=O)(=O)Nc2ccc(C)cc2)ccc1N=Cc1c(C)[nH]n(-c2ccc(C)cc2)c1=O,20.8,?,-36.2%,19.4%,-0.6%,5.5%
O=C(Nc1nc(-c2ccco2)cs1)c1ccccc1,0.9,?,8.91µM*,23.0%,?,-4.8%
O=C(Nc1ccc2c(c1)CCC2)c1cc(F)cc(F)c1,-2.6,?,3.16µM*,1.0%,3.8%,/
CCN(CC(=O)Nc1c(F)cccc1F)C(=O)c1cc(S(=O)(=O)N2CCOCC2)ccc1N1CCCC1,-3.0,6.4%,-69.0%,-13.7%,-0.7%,-1.7%
Nc1nc(=S)c2n[nH]nc2[nH]1,/,/,-0.6%,/,/,/
O=C(NCCC1CCCC1)c1cccs1,-1.4,2.3%,11.2µM*,-18.6%,2.5%,-1.0%
CCC(=O)c1ccc(OCC(=O)O)cc1,-0.1,-0.8%,-7.4%,-15.1%,-0.7%,7.4%
COc1cccc(-c2nnc3sc(-c4ccco4)nn23)c1,-1.9,11.0%,8.91µM*,-24.4%,3.5%,2.4%
CC(C)Cn1c(N)c(C(=O)CSc2cc(Cl)ccc2Cl)c(=O)n(C)c1=O,/,0.6%,/,/,/,22.0%
N#CN=c1snc(-c2ccccc2Cl)n1-c1ccc(F)cc1,/,/,-66.3%,/,/,/
CCn1c(C)cc(C(=O)COC(=O)c2cccnc2SC)c1C,-3.1,?,?,-0.9%,-0.5%,/
Cc1ccc(S(=O)(=O)N2CCN(C(=O)COC(=O)Cc3cccc(C(F)(F)F)c3)CC2)c(C)c1,-4.7,-0.8%,-8.8%,-3.9%,0.0%,-8.1%
Cc1cccc(N/N=C2/COC(C)(C)CC2=O)c1,-2.2,4.8%,7.94µM*,-0.8%,3.6%,10.2%
N#Cc1c(N)nc2c(c1N)CC(COc1ccccc1)O2 (centres undefined),-2.1,-0.5%,11.2µM*,17.7%,3.3%,3.0%
Cc1nc2nc(SCC(=O)NC3CCC(C)CC3)nn2c(C)c1Cc1ccccc1 (centres undefined),/,8.8%,/,/,-0.8%,/
Brc1ccc(C2=CC(c3ccco3)n3nnnc3N2)cc1 (centres undefined),-2.6,?,-54.2%,5.5%,5.01µM*,0.7%
COc1ccc(C(=O)Cn2cnc3ccccc3c2=O)cc1,1.7,?,?,7.4%,1.9%,0.1%
Cc1cc(NC(=O)CSCC(=O)N(C)Cc2cccc(Cl)c2)no1,-2.3,-3.8%,-0.2%,18.2%,-0.4%,-6.8%
C[C@@H]1CN([C@@H](C)CO)C(=O)c2cc(NC(=O)Nc3ccccc3)ccc2O[C@@H](C)CCCCO[C@H]1CN(C)C(=O)Nc1ccc(C(F)(F)F)cc1,-3.5,/,-28.5%,-12.3%,2.7%,/
OC1CNc2c(ccc3ccccc23)C1 (centres undefined),0.0,/,-3.2%,7.8%,3.6%,/
C[C@@H]1CN([C@H](C)CO)C(=O)CCCn2nncc2CO[C@H]1CN(C)Cc1cccc(C(F)(F)F)c1,0.0,/,7.7%,12.6%,-0.3%,/
COc1cc(OC)c(C(=O)/C=C/c2ccc(OCc3ccccc3)c(OC)c2)c(OC)c1,-0.9,?,-78.9%,-73.6%,?,-14.2%
COC(=O)c1ccccc1S(=O)(=O)N1CCC(C(=O)NCc2ccco2)CC1,-0.4,1.9%,-0.2%,-28.8%,-0.4%,/

# Compound activity as filed in PubChem BioAssay.
